# Test results as given in the supplement of paper PMC8728848.
# This is one part of a sample in which the strongest signals are shown more often than they occur.
# Experiments:
# Test in all cases: glycan array binding signal (z-score within array); higher = stronger binding
# Conditions in all cases: glycan notation: IUPAC condensed, linker removed
# [1] = target: Fuc(a1-2)Gal(b1-4)GlcNAc(b1-2)Man(a1-3)[Fuc(a1-2)Gal(b1-4)GlcNAc(b1-2)Man(a1-6)]Man(b1-4)GlcNAc(b1-4)[Fuc(a1-6)]GlcNAc
# Outline: (§1)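 Negative Z-scores can be read as non-binding. The Z-score is calculated within each array and then averaged across arrays of one protein sequence at different concentrations or buffers and across linkers. Arrays, 3228 in all, were curated from the Consortium for Functional Glycomics database and kept only where the protein sequence was available.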
# [2] = target: Fuc(a1-2)Gal(b1-4)[Fuc(a1-3)]GlcNAc(b1-3)GalNAc
# Outline: as §1
# [3] = target: Fuc(a1-2)Gal6S(b1-4)GlcNAc
# Outline: as §1
# [4] = target: Fuc(a1-2)[Gal(a1-3)]Gal(b1-3)GlcNAc(b1-2)Man(a1-3)[Fuc(a1-2)[Gal(a1-3)]Gal(b1-3)GlcNAc(b1-2)Man(a1-6)]Man(b1-4)GlcNAc(b1-4)[Fuc(a1-6)]GlcNAc
# Outline: as §1
# [5] = target: Fuc(a1-2)[Gal(a1-3)]Gal(b1-4)[Fuc(a1-3)]GlcNAc(b1-3)GalNAc
# Outline: as §1
# [6] = target: Fuc(a1-2)[GalNAc(a1-3)]Gal(b1-4)GlcNAc(b1-3)Gal(b1-4)GlcNAc
# Outline: as §1
# [7] = target: Gal(a1-2)Gal
# Outline: as §1
# [8] = target: Gal(b1-2)Gal
# Outline: as §1
# [9] = target: Gal(b1-3)GalNAc(a1-3)[Fuc(a1-2)]Gal(b1-4)Glc
# Outline: as §1
# [10] = target: Gal(b1-3)GlcNAc(b1-3)Gal(b1-4)Glc
# Outline: as §1
# [11] = target: Gal(b1-3)GlcNAc(b1-3)GalNAc
# Outline: as §1
# [12] = target: Gal(b1-3)[Fuc(a1-4)]GlcNAc(b1-2)Man(a1-3)[Gal(b1-3)[Fuc(a1-4)]GlcNAc(b1-2)Man(a1-6)]Man(b1-4)GlcNAc(b1-4)[Fuc(a1-6)]GlcNAc
# Outline: as §1
# [13] = target: Gal(b1-3)[Fuc(a1-4)]GlcNAc(b1-3)Gal(b1-3)[Fuc(a1-4)]GlcNAc
# Outline: as §1
# [14] = target: Gal(b1-4)Gal
# Outline: as §1
# [15] = target: Gal(b1-4)GlcNAc(b1-6)Gal(b1-4)GlcNAc
# Outline: as §1
# [16] = target: Gal3S(b1-4)Glc6S
# Outline: as §1
# [17] = target: Gal3S(b1-4)[Fuc(a1-3)]Glc6S
# Outline: as §1
# [18] = target: GalNAc(a1-3)Fuc(a1-2)Gal(b1-4)GlcNAc(b1-3)[GalNAc(a1-3)Fuc(a1-2)Gal(b1-4)GlcNAc(b1-6)]GalNAc
# Outline: as §1
# [19] = target: GalNAc(b1-3)Gal
# Outline: as §1
# [20] = target: GalNAc(b1-4)GlcNAc(b1-2)Man(a1-3)[GalNAc(b1-4)GlcNAc(b1-2)Man(a1-6)]Man(b1-4)GlcNAc(b1-4)GlcNAc
# Outline: as §1
# [21] = target: Glc(a1-4)Glc
# Outline: as §1
# [22] = target: GlcA(b1-3)Gal
# Outline: as §1
# [23] = target: GlcNAc(a1-4)Gal(b1-4)GlcNAc(b1-3)Gal(b1-4)GlcNAc
# Outline: as §1
# [24] = target: GlcNAc(a1-4)Gal(b1-4)GlcNAc(b1-3)Gal(b1-4)GlcNAc(b1-3)Gal(b1-4)GlcNAc
# Outline: as §1
# [25] = target: GlcNAc(a1-4)Gal(b1-4)GlcNAc(b1-3)Gal(b1-4)[Fuc(a1-3)]GlcNAc(b1-3)Gal(b1-4)[Fuc(a1-3)]GlcNAc
# Outline: as §1
# [26] = target: GlcNAc(b1-4)Gal(b1-4)GlcNAc
# Outline: as §1
# [27] = target: Kdn(a2-3)Gal(b1-4)[Fuc(a1-3)]GlcNAc
# Outline: as §1
# [28] = target: Man(a1-2)Man(a1-3)[Man(a1-2)Man(a1-6)]Man(a1-6)[Man(a1-2)Man(a1-2)Man(a1-3)]Man
# Outline: as §1
# [29] = target: Man(a1-2)Man(a1-3)[Man(a1-6)]Man(a1-6)[Man(a1-2)Man(a1-3)]Man(b1-4)GlcNAc(b1-4)GlcNAc
# Outline: as §1
# [30] = target: Man(a1-3)[Man(a1-6)]Man
# Outline: as §1
# [31] = target: Neu5Ac(a2-3)Gal
# Outline: as §1
# [32] = target: Neu5Ac(a2-3)Gal(b1-3)GalNAc6S
# Outline: as §1
# [33] = target: Neu5Ac(a2-3)Gal(b1-4)GlcNAc(b1-2)Man(a1-3)[GlcNAc(b1-2)Man(b1-4)GlcNAc(b1-2)Man(a1-6)]Man(b1-4)GlcNAc(b1-4)GlcNAc
# Outline: as §1
# [34] = target: Neu5Ac(a2-3)Gal6S(b1-4)GlcNAc
# Outline: as §1
# [35] = target: Neu5Ac(a2-6)Gal(b1-4)GlcNAc(b1-2)Man(a1-3)[GlcNAc(b1-2)Man(a1-6)]Man(b1-4)GlcNAc(b1-4)GlcNAc
# Outline: as §1
# [36] = target: Neu5Ac(a2-6)Gal(b1-4)GlcNAc(b1-2)Man(a1-3)[Man(a1-6)]Man(b1-4)GlcNAc(b1-4)GlcNAc
# Outline: as §1
# [37] = target: Neu5Gc(a2-3)Gal(b1-4)GlcNAc
# Outline: as §1
# [38] = target: Neu5Gc(a2-6)GalNAc
# Outline: as §1
binder,measurement,setting,value
"NanH (Corynebacterium diphtheriae), C6JSW6 (protein) MYSSNRTYSRAILGLSAVLTLSFTSLVAPVNAEEPETVVPATAELEGEVAATLPSAETGLLDAAPPKPVARGAAGDLQLPAVNEKEVFEEGRVIRAPEPDQSRCYRIPALVTAKNGDLLLAFDNRYGGGDGAKTWCRDAPYENMKRINRQNMQTDIQLYRSVDNGQSFEDFGYIAQGTADVRELSYTDPALVTDRTTGKIFAFFVRAYDYRVGQSSAGFNEGDVEAEIQKRDVQDTVVVESLDGGQTWGNMRLLSALTAKVSSISTGDTIFDGRGRFVTSGAGIQLQYGEHAGRLIVPISVDIDPKDSAKFINLAIYSDDHGQTWQAGIGTAGGAGFSGDVSKIVELSDGRLMMSSKDNDKPRWVSYSEDQGENWSTPKRKIIAPPQHPEKHNTGINVGLIRAYPNAPENSAAARVLLYSAPIDQRYSHKHTEDGRNNGWVMGSCDDGKTWSFGRQIEKNRFQYSSMTVMSDGNIGMVYESGDFSTGMNLKFAKFNMAWLGADCHSNEALGLTGDIDKEIVEAQEKAAEATKEAQEAAEKVQKLTEELAAARKENDELKNQVKGFKEAVGDLANEAEDLADKVFKLETAVTEAKEKATVAEKAASDAVTQLQKAESIAEEQKAKAESAAAEAQALREKLERLEGSILTVKENPEAEEIADLSSTAKDAADAARRAATDANGALSGQKQDEEKPAMGLMGILKVLAGIIPLVAIIATIFQTFRLPFNIPGMR",glycan array binding signal (z-score),[1],1.01
same,glycan array binding signal (z-score),[2],3.22
same,glycan array binding signal (z-score),[3],0.001
same,glycan array binding signal (z-score),[4],1.3
same,glycan array binding signal (z-score),[5],-0.377
same,glycan array binding signal (z-score),[6],0.149
same,glycan array binding signal (z-score),[7],-1.72
same,glycan array binding signal (z-score),[8],2.93
same,glycan array binding signal (z-score),[9],1.05
same,glycan array binding signal (z-score),[10],-1.28
same,glycan array binding signal (z-score),[11],-1.71
same,glycan array binding signal (z-score),[12],2.84
same,glycan array binding signal (z-score),[13],-0.787
same,glycan array binding signal (z-score),[14],-1.5
same,glycan array binding signal (z-score),[15],1.11
same,glycan array binding signal (z-score),[16],-0.269
same,glycan array binding signal (z-score),[17],-0.594
same,glycan array binding signal (z-score),[18],0.818
same,glycan array binding signal (z-score),[19],-1.91
same,glycan array binding signal (z-score),[20],3.38
same,glycan array binding signal (z-score),[21],-0.111
same,glycan array binding signal (z-score),[22],2.74
same,glycan array binding signal (z-score),[23],3.02
same,glycan array binding signal (z-score),[24],-1.05
same,glycan array binding signal (z-score),[25],3.97
same,glycan array binding signal (z-score),[26],-0.683
same,glycan array binding signal (z-score),[27],-0.213
same,glycan array binding signal (z-score),[28],3.74
same,glycan array binding signal (z-score),[29],-0.263
same,glycan array binding signal (z-score),[30],-0.151
same,glycan array binding signal (z-score),[31],0.353
same,glycan array binding signal (z-score),[32],1.83
same,glycan array binding signal (z-score),[33],0.603
same,glycan array binding signal (z-score),[34],-1.04
same,glycan array binding signal (z-score),[35],0.122
same,glycan array binding signal (z-score),[36],-0.077
same,glycan array binding signal (z-score),[37],-0.068
same,glycan array binding signal (z-score),[38],0.15
